For experiment [1], the system named is Zika virus NS2B-NS3 protease. As to the kind of experiment: Primary screen GU AMC qHTS for Zika virus inhibitors (AID 1347154). Further: nearly all actives have a fitted effect of over 70% in size. The gist of the method:
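Fluorogenic AMC-substrate cleavage by noncovalent NS2B-NS3 protease complex (25 nM, pH 8.0 Tris buffer with Tween 20) followed for 15 minutes at room temperature (~20% conversion). Percent inhibition from ex340/em450 signal change, fitted by 4-parameter Hill equation.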

Experiment [2] addresses Calcium and integrin-binding protein 1 (Homo sapiens) (UniProt Q99828). As to the kind of experiment: Primary qHTS for Identification of Calcium Integrin Binding Protein 1 (CIB1) Competitor (AID 1508620). The gist of the method:
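CIB1-GST (1 uM final) and compound incubated 15 min at room temperature before adding FITC-alphaIIb peptide tracer (100 nM final). Competition for binding read by fluorescence polarization (ex 480, em 540) after another 15 min at room temperature.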
In general terms: In qHTS, concentration-response curves come from the screen itself.

Experiment [3] can be described thus: NCATS anti-infectives library activity on HEK293 viability as a counter-qHTS vs the C. elegans viability qHTS (AID 1745854). The gist of the method:
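Cytotoxicity counter-screen to a worm viability qHTS: CellTiter-Glo luminescence read 10 min after reagent addition. Compounds (final up to 41.7 uM, a 1:5 dilution series) incubated 24 hr at 37C with 1,500 HEK293 cells per well; digitonin control.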

Experiment [4] deals with Glutathione peroxidase 1 (Homo sapiens) (UniProt P07203). In words: Primary qHTS Assay for Inhibitors of Recombinant Selenoprotein Glutathione Peroxidase 1 (GPX1) (AID 1845191). Further: nearly all actives have a fitted effect of over 65% in size. The gist of the method: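 NADPH consumption tracked by fluorescence at 340/450 nm between t=0 and t=15 min, room temperature. Final mix: 10 nM GPX1, 100 nM glutathione reductase, 1 mM GSH, 0.5 mM NADPH, 0.5 mM cumene hydroperoxide, 0.01% BSA; 30 min compound–enzyme preincubation.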
Sequence of Glutathione peroxidase 1 (Homo sapiens) (P07203 whole entry, looked up): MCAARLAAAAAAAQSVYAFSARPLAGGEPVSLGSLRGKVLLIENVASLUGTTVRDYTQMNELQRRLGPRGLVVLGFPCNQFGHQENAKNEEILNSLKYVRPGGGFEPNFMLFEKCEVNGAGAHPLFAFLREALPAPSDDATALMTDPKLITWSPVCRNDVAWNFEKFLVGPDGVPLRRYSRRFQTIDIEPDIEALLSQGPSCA

Experiment [5] concerns the target Phospholipid hydroperoxide glutathione peroxidase GPX4 (Homo sapiens) (UniProt P36969). In words: Primary qHTS Assay for Inhibitors of Recombinant Selenoprotein Glutathione Peroxidase 4 (GPX4) (AID 1845192). Further: nearly all actives have a fitted effect of over 65% in size. To be noted: outcome: dose series up to 50 µM unless noted. The gist of the method: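 NADPH consumption followed by fluorescence at 340/450 nm, t=0 and after 15 min at room temperature. Reaction started with cumene hydroperoxide (0.5 mM final) after 30 min compound–GPX4 preincubation; final 200 nM GPX4, 100 nM GR, 1 mM GSH, 0.5 mM NADPH.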

Experiment [6] addresses Glucocorticoid receptor (Homo sapiens) (UniProt P04150). As to the kind of experiment: GR-GFP Redistribution (AID 450;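 active means compounds whose dose series gives a full or clear partial fitted curve of increased nuclear translocation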; further: potency means the concentration at half of the fitted maximal effect). To be noted: U2OS GR-GFP nuclear translocation, laser cytometry, 2 h.
Experiment [7] has the same target. As to the kind of experiment: GR-EFC Redistribution (AID 451; calls by dose curve; further: potency means the concentration at half of the fitted maximal effect). To be noted: CHO-K1 GR-EFC translocation, beta-gal luminescence, 2 h. The gist of the method:
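Translocation of GR-ED fusion to nuclear EA restores b-gal, read by luminescence after 1 h room-temperature detection. Engineered CHO-K1 biosensor cells, 1,000/well, exposed 2 h at 37 C to titrations up to 46 uM final.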

Experiment [8] addresses Mitogen-activated protein kinase 10 (Mus musculus) (UniProt Q61831). In words: JNK3 AlphaScreen Assay (AID 530; active means well fitted curve in either direction with a large enough effect, not every such curve was filed as active;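 further: kinase came from lysate of stimulated human HepG2 cells; signal reports phosphorylation of biotinylated GST-cJun 1-79 at Ser73 with 10 µM ATP; series mostly up to about 57 µM; on the % scale 0 is the no-effect control and ±100 the full control effect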). In a few lines: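 qHTS titrations with 15 min compound pre-incubation before adding ATP (10 uM final). Read-out: AlphaScreen of Ser73-phosphorylated biotin-GST-cJun using HepG2 lysate JNK3 activated by IL-1β and TNFα.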
In experiment [9] the target is DNA dC->dU-editing enzyme APOBEC-3G (Homo sapiens) (UniProt Q9HC16). As to the kind of experiment: qHTS for inhibitors of Vif-A3G interactions: Validation (AID 588379). Further: 0% is about no effect. In a few lines: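 Yellow fluorescence (Ex 488, Em 500-530) of Vif-coexpressing HeLa A3G-eYFP cells, scanned by Acumen cytometer, reports blocked A3G degradation. Cells plated at 700/well overnight at 37 deg C before compound addition, then a further overnight compound incubation at 37 deg C.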
Sequence of DNA dC->dU-editing enzyme APOBEC-3G (Homo sapiens) (Q9HC16 whole entry, looked up): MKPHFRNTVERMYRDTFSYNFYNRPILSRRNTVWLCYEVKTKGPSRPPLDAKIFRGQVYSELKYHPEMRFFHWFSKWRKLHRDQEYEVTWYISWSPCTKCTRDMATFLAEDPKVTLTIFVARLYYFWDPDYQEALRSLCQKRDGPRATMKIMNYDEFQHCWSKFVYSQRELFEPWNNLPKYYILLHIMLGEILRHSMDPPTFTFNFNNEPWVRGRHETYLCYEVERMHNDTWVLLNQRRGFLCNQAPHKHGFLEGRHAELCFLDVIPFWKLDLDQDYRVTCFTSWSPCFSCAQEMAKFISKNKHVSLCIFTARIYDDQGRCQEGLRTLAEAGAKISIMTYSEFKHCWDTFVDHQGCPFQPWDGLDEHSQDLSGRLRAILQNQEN

Experiment [10] in a line: Counterscreen qHTS for small molecule stabilizers of the endoplasmic reticulum resident proteome: GLuc-NoTag assay (AID 1508627). Further: potency means the concentration at half of the fitted maximal effect. In a few lines:
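Counterscreen line: SH-SY5Y-GLuc-NoTag cells, treated with compound 19 hr before a 4 hr, 100 nM thapsigargin calcium depletion. Secreted Gaussia luciferase in the medium was measured by luminescence after coelenterazine was added (0.07x final), with cells unlysed.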
On the technique in general: Counterscreens check selectivity or assay interference.

Experiment [11] can be described thus: Confirmatory qHTS for small molecule stabilizers of the endoplasmic reticulum resident proteome: Secreted ER Calcium Modulated Protein (SERCaMP) assay (AID 1508628). Further: nearly all actives have a fitted effect of over 40% in size. Further: potency means the concentration at half of the fitted maximal effect. In a few lines: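 Reporter secretion upon ER calcium depletion (100 nM thapsigargin, 4 h, 37C) is measured as medium luminescence with coelenterazine, after 16 h compound pretreatment of SH-SY5Y-GLuc-SERCaMP cells; primary at three concentrations up to 38.3 uM, follow-up at 11 (up to 76.6 uM).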

Experiment [12] is described as follows: Cell Viability qHTS for small molecule stabilizers of the endoplasmic reticulum resident proteome (AID 1508629).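 Further: compound exposure about 46 h in total before the viability read.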 Further: potency means the concentration at half of the fitted maximal effect.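 On max response: human SH-SY5Y neuroblastoma cells carrying the GLuc-SERCaMP reporter; on the % scale 0 is the no-effect control and ±100 the full control effect.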 Conditions: cell viability counter-screen, 100 nM thapsigargin for final 4 h.
The target of experiment [13] is Cytochrome P450 1A2 (Homo sapiens) (UniProt P05177). As to the kind of experiment: p450-cyp1a2 (AID 410; calls by dose curve; further: potency means the concentration at half of the fitted maximal effect). In a few lines:
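Luminescent demethylation readout: Luciferin-ME (100uM, equal to Km) turned over by 20nM CYP1A2 for 60 min at room temperature after NADPH regeneration addition, following 10 min compound preincubation. Normalization used 57 uM furafylline as full inhibition.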

Experiment [14] addresses Cytochrome P450 2D6 (Homo sapiens) (UniProt P10635). In words: qHTS Assay for Inhibitors and Substrates of Cytochrome P450 2D6 (AID 891). Further: potency means the concentration at half of the fitted maximal effect; nearly all actives have a fitted effect of over 60% in size. In a few lines:
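Luminescent read-out of luciferin formed by 5 nM human CYP2D6 demethylating 30 uM Luciferin-ME EGE (Km level) over 60 min at room temperature after NADPH regeneration addition. Data normalized to full inhibition by 1.43 uM quinidine.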

For experiment [15], the target named is Cytochrome P450 2C19 (Homo sapiens) (UniProt P33261). As to the kind of experiment: qHTS Assay for Inhibitors and Substrates of Cytochrome P450 2C19 (AID 899). Further: potency means the concentration at half of the fitted maximal effect; nearly all actives have a fitted effect of over 60% in size. In a few lines:
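Luminescence readout of luciferin formed from 10uM Luciferin-H EGE (KM level) by 5 nM CYP2C19 in 50mM KPO4. 60 min NADPH-driven reaction at 37C after 10 min compound preincubation; data scaled to 57uM ketoconazole inhibition.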

In experiment [16] the target is Ubiquitin carboxyl-terminal hydrolase 1 (Homo sapiens) (UniProt O94782). In words: Inhibitors of USP1/UAF1: Pilot qHTS (AID 504865).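 Further: rhodamine fluorescence freed from ubiquitin-rhodamine substrate followed over time; top concentration of the series differs between compounds; on the % scale 0 is the no-effect control and ±100 the full control effect; nearly all actives have a fitted effect of over 35% in size.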 The gist of the method:
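Kinetic fluorescence assay: 1nM USP1/UAF1, 15 min compound preincubation, then 150nM Ub-Rho; 480/540 nm.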

Experiment [17] in a line: Primary qHTS for small molecule stabilizers of the endoplasmic reticulum resident proteome: Secreted ER Calcium Modulated Protein (SERCaMP) assay (AID 1508630). Further: potency means the concentration at half of the fitted maximal effect. In a few lines:
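The SH-SY5Y reporter protocol was run at 3 concentrations up to 38.3 uM (primary) or 11 concentrations (follow-up): 16 h compound, 100 nM thapsigargin for 4 h, then extracellular luciferase luminescence.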

Several values for one entry are separate records, joined by “and”; a condition that tells them apart may be missing. Identical values can stand only once. Inconclusive results are not listed. Some structures have more than one record in an assay (separate samples or runs), and their calls can disagree. Activity calls are given as the source filed them. Unless noted, the call rests on the fitted dose curve; in most records, active means well fitted curve in the direction sought with a large enough effect; inconclusive means small, poorly fitted or top-dose-only effect, or another doubt; inactive means no such curve, though single readings can be large; an effect the other way counts as inactive or inconclusive.

Sequence of Glucocorticoid receptor (Homo sapiens) (P04150 whole entry, looked up): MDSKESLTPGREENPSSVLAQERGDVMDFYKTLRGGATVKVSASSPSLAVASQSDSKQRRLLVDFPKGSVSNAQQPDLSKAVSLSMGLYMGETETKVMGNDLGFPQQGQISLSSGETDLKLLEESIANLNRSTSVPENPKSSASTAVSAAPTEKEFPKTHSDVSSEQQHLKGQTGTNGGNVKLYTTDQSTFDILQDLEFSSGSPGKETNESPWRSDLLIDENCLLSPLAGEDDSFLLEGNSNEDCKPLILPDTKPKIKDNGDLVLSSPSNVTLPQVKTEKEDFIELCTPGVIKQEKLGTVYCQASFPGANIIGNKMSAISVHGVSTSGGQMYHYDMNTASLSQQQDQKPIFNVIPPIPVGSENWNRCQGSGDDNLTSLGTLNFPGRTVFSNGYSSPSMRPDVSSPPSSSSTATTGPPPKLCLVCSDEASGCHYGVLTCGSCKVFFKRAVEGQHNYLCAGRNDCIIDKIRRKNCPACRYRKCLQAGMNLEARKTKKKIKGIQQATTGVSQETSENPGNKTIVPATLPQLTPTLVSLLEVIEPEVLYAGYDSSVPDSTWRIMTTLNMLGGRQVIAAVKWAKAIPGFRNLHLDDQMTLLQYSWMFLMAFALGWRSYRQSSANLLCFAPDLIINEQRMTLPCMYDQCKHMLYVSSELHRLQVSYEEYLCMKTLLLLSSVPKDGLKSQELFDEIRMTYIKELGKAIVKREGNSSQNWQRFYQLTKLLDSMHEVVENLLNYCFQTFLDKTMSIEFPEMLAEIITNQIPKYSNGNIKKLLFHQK
Sequence of Cytochrome P450 2D6 (Homo sapiens) (P10635 whole entry, looked up): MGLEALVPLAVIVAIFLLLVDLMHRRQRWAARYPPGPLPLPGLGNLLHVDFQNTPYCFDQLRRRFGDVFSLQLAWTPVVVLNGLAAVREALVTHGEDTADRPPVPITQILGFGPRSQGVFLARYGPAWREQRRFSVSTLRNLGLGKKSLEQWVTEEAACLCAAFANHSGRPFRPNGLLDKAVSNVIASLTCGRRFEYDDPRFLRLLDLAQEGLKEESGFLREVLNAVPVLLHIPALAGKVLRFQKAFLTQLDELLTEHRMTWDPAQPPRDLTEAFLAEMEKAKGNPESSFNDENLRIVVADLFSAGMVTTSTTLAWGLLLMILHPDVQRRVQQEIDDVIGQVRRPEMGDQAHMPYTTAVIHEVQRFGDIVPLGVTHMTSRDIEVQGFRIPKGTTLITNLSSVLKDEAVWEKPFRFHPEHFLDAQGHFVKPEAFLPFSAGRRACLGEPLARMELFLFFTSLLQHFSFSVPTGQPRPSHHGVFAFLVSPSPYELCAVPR
Sequence of Ubiquitin carboxyl-terminal hydrolase 1 (Homo sapiens) (O94782 whole entry, looked up): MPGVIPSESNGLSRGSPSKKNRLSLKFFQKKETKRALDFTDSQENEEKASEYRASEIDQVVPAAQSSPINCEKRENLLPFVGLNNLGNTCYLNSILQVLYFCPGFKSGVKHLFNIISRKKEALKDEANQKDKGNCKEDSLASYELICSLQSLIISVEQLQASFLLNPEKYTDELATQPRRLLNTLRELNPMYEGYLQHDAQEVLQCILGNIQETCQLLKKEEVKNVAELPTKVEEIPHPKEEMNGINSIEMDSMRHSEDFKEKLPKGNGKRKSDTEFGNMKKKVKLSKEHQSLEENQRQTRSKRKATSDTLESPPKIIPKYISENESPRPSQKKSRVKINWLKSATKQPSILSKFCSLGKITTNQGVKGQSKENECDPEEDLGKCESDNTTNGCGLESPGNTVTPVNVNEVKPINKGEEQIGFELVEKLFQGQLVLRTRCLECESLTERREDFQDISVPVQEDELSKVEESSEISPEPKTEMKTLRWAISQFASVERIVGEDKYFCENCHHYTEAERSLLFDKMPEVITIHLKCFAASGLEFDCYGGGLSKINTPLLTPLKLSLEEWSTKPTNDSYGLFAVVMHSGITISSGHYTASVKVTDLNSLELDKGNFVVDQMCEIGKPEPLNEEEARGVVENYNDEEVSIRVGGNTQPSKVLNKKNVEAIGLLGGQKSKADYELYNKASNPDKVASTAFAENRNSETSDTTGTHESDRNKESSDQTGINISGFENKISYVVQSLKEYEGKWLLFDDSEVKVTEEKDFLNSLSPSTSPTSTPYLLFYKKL
Sequence of Calcium and integrin-binding protein 1 (Homo sapiens) (Q99828 whole entry, looked up): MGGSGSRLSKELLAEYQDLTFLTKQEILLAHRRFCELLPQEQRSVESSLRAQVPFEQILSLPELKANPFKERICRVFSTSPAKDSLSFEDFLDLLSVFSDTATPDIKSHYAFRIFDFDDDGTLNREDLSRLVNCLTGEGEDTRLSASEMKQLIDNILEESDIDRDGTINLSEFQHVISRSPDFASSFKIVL
Sequence of Phospholipid hydroperoxide glutathione peroxidase GPX4 (Homo sapiens) (P36969 whole entry, looked up): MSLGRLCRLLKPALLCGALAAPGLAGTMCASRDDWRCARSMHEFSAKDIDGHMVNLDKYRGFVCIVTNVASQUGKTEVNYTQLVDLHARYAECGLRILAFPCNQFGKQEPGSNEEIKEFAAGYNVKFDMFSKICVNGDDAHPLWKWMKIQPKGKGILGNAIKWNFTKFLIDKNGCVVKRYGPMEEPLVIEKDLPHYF
Sequence of Cytochrome P450 1A2 (Homo sapiens) (P05177 whole entry, looked up): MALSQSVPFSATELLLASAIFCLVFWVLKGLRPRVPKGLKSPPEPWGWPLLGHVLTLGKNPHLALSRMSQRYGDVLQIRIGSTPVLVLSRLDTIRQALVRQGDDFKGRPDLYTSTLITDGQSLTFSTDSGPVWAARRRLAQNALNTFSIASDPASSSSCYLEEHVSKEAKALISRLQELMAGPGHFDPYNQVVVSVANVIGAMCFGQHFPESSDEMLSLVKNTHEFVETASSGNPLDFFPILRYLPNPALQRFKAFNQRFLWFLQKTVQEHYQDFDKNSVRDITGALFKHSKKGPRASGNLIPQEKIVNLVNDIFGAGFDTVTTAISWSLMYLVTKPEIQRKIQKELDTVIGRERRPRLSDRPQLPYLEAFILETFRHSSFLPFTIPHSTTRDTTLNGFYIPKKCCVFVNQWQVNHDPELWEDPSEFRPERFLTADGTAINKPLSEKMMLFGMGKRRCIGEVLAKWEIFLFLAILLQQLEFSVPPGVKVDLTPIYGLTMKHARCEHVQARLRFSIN
Sequence of Cytochrome P450 2C19 (Homo sapiens) (P33261 whole entry, looked up): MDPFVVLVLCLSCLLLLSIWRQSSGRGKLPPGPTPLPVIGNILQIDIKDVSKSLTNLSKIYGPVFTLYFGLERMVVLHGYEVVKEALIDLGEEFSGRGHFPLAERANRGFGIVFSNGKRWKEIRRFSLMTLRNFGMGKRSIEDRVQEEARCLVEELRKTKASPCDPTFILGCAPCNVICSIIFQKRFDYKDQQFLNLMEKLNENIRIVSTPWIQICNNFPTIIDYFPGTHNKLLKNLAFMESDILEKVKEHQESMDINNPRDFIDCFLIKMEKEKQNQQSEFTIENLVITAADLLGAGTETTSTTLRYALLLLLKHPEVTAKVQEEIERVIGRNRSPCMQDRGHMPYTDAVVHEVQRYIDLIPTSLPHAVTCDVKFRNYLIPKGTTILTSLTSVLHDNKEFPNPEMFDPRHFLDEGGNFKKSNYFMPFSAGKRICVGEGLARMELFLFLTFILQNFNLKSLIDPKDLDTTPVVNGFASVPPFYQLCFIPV

Take `CN(C)/C(N)=N/C(=N)N`: the call in experiment [1], in experiment [2] and in experiment [3] was inactive. Further, the Potency entry in [4] was “inactive”. Besides, the outcome in experiment [5] was “inactive [setting not given]”.
Consider `CN1C[C@H](C(=O)N[C@]2(C)O[C@@]3(O)[C@H]4CCCN4C(=O)[C@H](Cc4ccccc4)N3C2=O)C[C@H]2c3cccc4[nH]cc(c34)C[C@@H]21`, for which the Potency in [6] is > 46 µM (inactive); in [7], > 46 µM (inactive); in experiment [11] it was 25.1 µM (active). Further, the Potency result in [8], in [9], in experiment [1] and in experiment [10] was “inactive” each time. The max response in [12] was 18% (inactive).
As for `NC(=NC1C2CC3CC(C2)CC1C3)Nc1ccc(I)cc1` (stereo unspecified), the Potency in experiment [13] is 39.8 µM (active); in experiment [6] it was > 46 µM (inactive); in experiment [7], > 46 µM (inactive); in experiment [14], 39.8 nM (active); in experiment [15], 5.01 µM (active); in experiment [10], 31.6 µM (active). The Potency was 12.6 µM (active) in experiment [12]; “inactive and 4.47 µM (active)” in [17]. Also, the Potency entry in [8], in experiment [16], in [9], in experiment [1] and in experiment [11] was “inactive” throughout.
